HIF-2a block = HIF-2a reporter inhibitors, primary screen, luminescence, 786-0 RCC cells | 786-0 RCC cells HIF-2a reporter, luciferase luminescence, overnight | AID 624352, 2012 | inhibition, % at 18.8 µM | 360,000 compounds, 0.72% hits;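 active = inhibition of the luminescence signal of 40% or more relative to plate controls, in a single-dose primary screen at 18.75 µM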
TRPM1 prom inh = inhibitors of MITF-dependent TRPM1 promoter reporter, primary screen, cell-based, SK-MEL-5, single point, luciferase. SK-MEL-5 TRPM1 promoter luciferase, 24 h. 330,000 compounds, 0.83% hits. inhibition, % at 12.5 µM;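 active = mean inhibition across replicates of 60% or more, whatever share of single replicates reaches that level; inconclusive = some that reach 60%, reason not given; inactive = mean inhibition across replicates below 60%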
Peg3 prom inh = Peg3 promoter-driven luciferase inhibitors, primary screen, cell-based, HeLa, luciferase luminescence | inhibition, % at 20 µM | HeLa PEG-Prom luciferase reporter, overnight | 360,000 compounds, 1.7% hits;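 active = inhibition of at least 50% at 20 µM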
CF NFkB inh = inhibitors of PAF-induced NF-kB signaling, primary screen, cell-based, GFP fluorescence, uHTS. KKLEB NF-kB-GFP reporter, GFP fluorescence overnight. inhibition, % at 5 µM. 360,000 compounds, 0.86% hits. AID 588850, 2011;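 active = at least 50% inhibition at 5 µM, scaled per plate between neutral and stimulator controls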;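 note: PAF is a Pseudomonas aeruginosa culture filtrate used as stimulus; plate controls were PAF-stimulated DMSO wells for no effect and unstimulated DMSO wells for full effect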
KKLEB cytotox = cytotoxicity in KKLEB CF airway cells, primary screen, cytotoxicity control for CF NF-kB inhibitor project, cell-based, uHTS, fluorescence assay plates | AID 602141, 2011 | 360,000 compounds, 0.36% hits | KKLEB CF airway cells viability, ATPlite luminescence, overnight; stronger effect = lower value; cells stimulated with P. aeruginosa culture filtrate | activity change (cytotoxicity), % at 5 µM;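 active = corrected activity change at or below -50% at 5 µM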
Shn3 3UTR inh = reduction of Shn3 3'UTR firefly luciferase signal, primary screen, Schnurri-3 inhibitor project, cell-based, Clone20 osteoblasts, set 2; Clone20 osteoblast Shn3 3'UTR firefly luciferase, 24 h; inhibition, % at 12.5 µM; 360,000 compounds, 0.52% hits; AID 588674, 2011;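 active = mean inhibition of at least 75% with every replicate also reaching 75%; inconclusive = mean inhibition at least 75% but some replicate below; inactive = mean inhibition below 75%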;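 note: 0% = median of neutral control wells and 100% = pilot-screen positive control compound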
Mdm2-MdmX confirm = retested Mdm2-MdmX interaction blockers, confirmation, cell-based, luminescence, single concentration, set 2; SaOS-2 split-luciferase Mdm2/MdmX complementation; shares compounds with HIF-2a block; inhibition, % at 8 µM; 740 compounds, 99% hits;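 active = mean inhibition of the luminescence signal across two replicates at or above 26 percent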
HIF-2a conf = HIF-2a reporter inhibitor retest, confirmation, luminescence, 786-0 RCC cells; 1,800 compounds, 56% hits; inhibition, % at 18.8 µM; shares compounds with HIF-2a block; HIF-2a luciferase reporter luminescence, overnight; AID 651580, 2012;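 active = mean inhibition across four replicates of at least 40 percent at the single tested concentration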
HIF-1a counter = HIF-1a luciferase reporter signal reduction – MiaPaCa-2 cells, single concentration, counter-screen for HIF-2a inhibitor project, confirmation; 1,800 compounds, 72% hits; shares compounds with HIF-2a block; inhibition, % at 18.8 µM; MiaPaCa-2 HIF-1a luciferase reporter, desferoxamine, overnight;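 active = mean inhibition of the reporter signal across four replicates at the single tested dose of 50% or more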
* hit, by the source's call. Rows were chosen to be rich in hits. Some 2.7% of all compounds tested hit in one or more screens of this group.

For O=C(N/N=C/c1cccs1)c1ccccn1 the results were HIF-2a block -83.9, TRPM1 prom inh -48.0, Peg3 prom inh -142.2, CF NFkB inh -1.3, KKLEB cytotox 15.0 and Shn3 3UTR inh -31.7.
CCN(CC)CCNC(=O)C12CC3CC(CC(C3)C1)C2 was read as HIF-2a block 11.3, TRPM1 prom inh -7.0, Peg3 prom inh 6.5, CF NFkB inh 7.1, KKLEB cytotox -11.4 and Shn3 3UTR inh -4.7.
`COc1ccc(C2NC(=O)NC(C)=C2C(=O)OC2CCCC(C)C2)cc1` (stereo unspecified) gave HIF-2a block 40.8*, TRPM1 prom inh 3.6, Peg3 prom inh 51.6*, CF NFkB inh 3.0, KKLEB cytotox -11.2, Shn3 3UTR inh 25.8, HIF-2a conf 10.5 and HIF-1a counter 44.1.
For C=C1C(=O)C=C[C@]2(C)C[C@@H]3OC(=O)[C@](C)(O)[C@H]3C[C@@H]12 the results were HIF-2a block 40.5*, Peg3 prom inh 90.7*, CF NFkB inh 5.1, KKLEB cytotox 24.0, Shn3 3UTR inh 44.9, HIF-2a conf 11.3 and HIF-1a counter 98.0*.
Screening C=CC(C)(C)c1c2occc2c(O)c2ccc(=O)oc12 returned HIF-2a block -12.9, Peg3 prom inh 13.2, CF NFkB inh 5.1, KKLEB cytotox -18.9 and Shn3 3UTR inh -4.7.
CS(=O)c1nc(-c2ccc(Br)cc2)cc(-c2ccccc2)c1C#N (stereo unspecified) was read as HIF-2a block 88.1*, TRPM1 prom inh 78.0*, Peg3 prom inh 106.0*, CF NFkB inh 13.8, KKLEB cytotox -31.3, Shn3 3UTR inh 76.1, HIF-2a conf 20.5 and HIF-1a counter 97.6*.
Screening CCn1c(COc2cccc3ccccc23)nnc1SCC(=O)OC1CCCCC1 returned HIF-2a block 57.6*, TRPM1 prom inh -6.3, Peg3 prom inh 9.9, CF NFkB inh 17.2, KKLEB cytotox -6.3, Shn3 3UTR inh -1.5, HIF-2a conf 14.0 and HIF-1a counter -10.2.
Screening CC(=O)OCCNc1cc(Sc2nc3ccccc3[nH]2)c2nonc2c1[N+](=O)[O-] returned HIF-2a block 95.2*, TRPM1 prom inh 80.3*, Peg3 prom inh 113.4*, CF NFkB inh 62.9*, KKLEB cytotox -15.5, Shn3 3UTR inh 97.6*, HIF-2a conf 77.5* and HIF-1a counter 71.0*.
`Cc1cccc(C)c1NC(=O)C(c1ccccc1)N1CCC(Cc2ccccc2)CC1` (stereo unspecified) gave HIF-2a block 5.6, Peg3 prom inh 20.1, CF NFkB inh 18.3, KKLEB cytotox -22.8 and Shn3 3UTR inh 31.8.
Screening COc1cc(C2CC(c3cccs3)=NN2C(=O)CCl)ccc1OC(F)F (stereo unspecified) returned HIF-2a block 38.5, TRPM1 prom inh 64.8*, Peg3 prom inh 109.0*, CF NFkB inh 104.2*, KKLEB cytotox -88.4*, Shn3 3UTR inh 56.8 and Mdm2-MdmX confirm 103.0*.
Cn1cc([N+](=O)[O-])c(C(=O)Nc2ccc(Br)cn2)n1 was read as HIF-2a block -437.9, TRPM1 prom inh -4.0, Peg3 prom inh 14.8, CF NFkB inh 16.2, KKLEB cytotox 9.6 and Shn3 3UTR inh -9.7.
For Cc1c(C(=O)/C=C/c2ccccc2F)c2cc(O)ccc2n1C the results were HIF-2a block -24.7, Peg3 prom inh -131.6, CF NFkB inh -39.5, KKLEB cytotox 4.6 and Shn3 3UTR inh -81.5.
`CC(C)Oc1ccc(CN2CCC2(C)C(=O)Nc2cccc(Oc3ccccc3)c2)cc1` (stereo unspecified) gave HIF-2a block 18.4, Peg3 prom inh 3.1, CF NFkB inh 25.6, KKLEB cytotox -12.4 and Shn3 3UTR inh 3.3.
For COc1ccc(C2CC(c3ccc(Cl)cc3)=NN2c2ccc(S(N)(=O)=O)cc2)cc1 (stereo unspecified) the results were HIF-2a block -23.4, TRPM1 prom inh -8.6, Peg3 prom inh 23.9, CF NFkB inh 23.8, KKLEB cytotox -7.3 and Shn3 3UTR inh 12.0.
For CCCC[C@@H](CN[C@H](C)CNC)NCC1CCC(C(C)(C)C)CC1 (stereo partly specified) the results were Mdm2-MdmX confirm 103.2*.
For COC(=O)[C@]12CCCCC=C1N(CCC1=CCCCC1)C(=O)[C@H](CC(=O)N1CCN(C(=O)c3ccco3)CC1)C2 the results were HIF-2a block 1.9.
Screening C=CC(=O)Nc1ccc(Nc2nc(NC3CCC(N(C)C)CC3)nc3c2ncn3C(C)C)cc1 (stereo unspecified) returned HIF-2a block 75.6*, TRPM1 prom inh 86.5*, Peg3 prom inh 107.1*, CF NFkB inh 94.0*, KKLEB cytotox -73.5*, Shn3 3UTR inh 94.4* and Mdm2-MdmX confirm 103.0*.
For COc1ccc(/C=C/C(=O)Oc2ccc(C)c(C)c2)cc1OC the results were HIF-2a block -14.0, TRPM1 prom inh -10.0, Peg3 prom inh -30.0, CF NFkB inh -5.6, KKLEB cytotox 9.4 and Shn3 3UTR inh 9.3.
Screening NS(=O)(=O)c1ccc(CCN2C(=O)/C(=C\c3ccc(Cl)cc3)SC2=S)cc1 returned HIF-2a block 41.7*, TRPM1 prom inh -6.9, Peg3 prom inh 82.9*, CF NFkB inh 0.1, KKLEB cytotox 11.0, Shn3 3UTR inh 17.9 and Mdm2-MdmX confirm 103.0*.
`Cc1nnc(SCC(=O)NC23CC4CC(CC(C4)C2)C3)n(N)c1=O` gave HIF-2a block 68.1*, TRPM1 prom inh -11.5, Peg3 prom inh -7.2, CF NFkB inh -4.6, KKLEB cytotox -17.6, Shn3 3UTR inh -17.6, HIF-2a conf -5.5 and HIF-1a counter -8.5.
For CCc1nc2c(OCc3cc(Cl)cc(Cl)c3)cccn2c1N(C=O)Cc1ccccc1 the results were HIF-2a block -13.1, Peg3 prom inh 37.6, CF NFkB inh 8.7, KKLEB cytotox -5.3 and Shn3 3UTR inh -1.8.

Screens from PubChem.
